The whole screen tested about 75,000 compounds, of which about 15 (0.02%) were called active. Inconclusive results (about 3%) are left out. This is one part of a sample in which actives are shown more often than they occur. The call rests on the fitted dose curve; in most records, active means well fitted inhibition curve with a large enough effect in the main read-out, with a control signal flat (not every such curve was filed as active); inconclusive means small, poorly fitted or top-dose-only effect, or a change in a side signal; inactive means flat fitted curve, though single readings scatter.
Each molecule was assayed against Caspase-7 (Homo sapiens) (UniProt P55210) (assay: qHTS Assay for Allosteric/Competitive Inhibitors of Caspase-7). Details: recombinant caspase-7, Ac-DEVD-AFC fluorescence rate; series mostly up to 57.5 µM; activity change, negative = inhibition: at the top concentration.
Excerpt: NIH Molecular Libraries Screening Centers Network [MLSCN]
NIH Chemical Genomics Center [NCGC]
PI Name: Dr. James Wells,
Dr. Enrique Perez-Paya, Dr.Janice Williams, Dr. Dennis Wolan, a person
The caspases (Cysteine Aspartyl Protease) comprise a related family of 14 dimeric proteases that are critical mediators of apoptosis (programmed cell death) and inflammation. The caspases represent an important class of drug targets for stroke, ischemia, cancer and inflammatory diseases. […] One goal of this project was to identify compounds that act as allosteric inhibitors via stabilizing the procaspase form of the enzyme. Previous work in Well's laboratory has shown that such allosteric inhibitors can be identified and these act by binding at the dimer interface of enzyme (Hardy, Lam et al., 2004).
The biochemical assay was configured using purified caspase 7 at a high enzyme concentration to promote formation of the homodimers and thus facilitate the identification of allosteric inhibitors. The overall goal was to identify reversible inhibitors with better drug-like properties than the currently available set of aspartyl-containing peptidomimetics that covalently bind the active site. Caspase 7 was assayed using the profluorescent substrate Ac-DEVD-AFC. After initiation of the assay with substrate the plates were rapidly read using an automated robotic system (Kalypsys, Inc.) to maintain consistent timing. A kinetic mode of detection was used where the initial rate was collected (estimated final product formation was ~10%). Compounds were screened as a concentration-titration series that ranged from 57 uM to 0.7 nM. Below is the protocol used for caspase 7.
NCGC Assay Protocol Summary:
Caspase 7 was prepared in buffer (50 mM HEPES pH 7.5, 50 mM KCl, 200 mM NaCl, 10 mM DTT, 0.1% CHAPS) at a concentration of 66.6 nM and 3 uL was dispensed to all wells using black solid Kalypsys 1536-well plates. 20 nL of DMSO containing compounds was added using a pin-tool (Kalypsys Inc.) to columns 5-48. Then 20 nL of DMSO solution from a control plate was added to columns 1-4. Controls were: Column 1, 16 point titration with each concentration in duplicate (1:1 dilutions in DMSO; final starting concentration was 57 uM) of the caspase 7 inhibitor Ac-DEVD-CHO (Alexis Biochemicals); Column 2, a 16 point titration with each concentration in duplicate of the free AFC fluorophore prepared in DMSO (Alexis Biochemicals), final starting was 40 uM; Column 3 neutral (DMSO only) control; Column 4: DMSO alone, to serve as a negative control (no substrate was added). Then 1 uL of 20 uM the substrate Ac-DEVD-AFC (Alexis Biochemicals) prepared in the same buffer was dispensed to all wells except columns 2 and 4 and the plates were immediately transferred (< 1 min) to the Viewlux. The plates were then exposed using 405 nm excitation/520 nm emission filters for 4 sec and read at 20 sec intervals for 3 min. Final enzyme concentration was 50 nM and the final substrate concentration was 5 uM.
Concentration-response curves were fitted to the data calculated from slope of the linear regression of fluorescent intensity versus time (the rate). The concentration-effect curves were then classified based on curve quality (r2), response magnitude and degree of measured activity. […] Inconclusive compounds had appreciable concentration-dependent effects on both the measured rate and the interpolated basal fluorescence intensity at the start of the reaction but where the basal fluorescent intensity was marginal (e.g. < 10-fold). Inconclusive compounds also encompass highly fluorescent compounds (>100-fold increases in fluorescent intensities values relative to controls) where artificial concentration-dependent decreases in the rate occurred at high compound concentrations due to fluorescent interferences.
Keywords: Caspase 7, proteases, profluorescent, MLSMR, MLSCN, NIH Roadmap, qHTS, NCGC
Further: % of control where 0% means no effect.

Caspase-7 (Homo sapiens), sequence (P55210 24-198 limits assumed): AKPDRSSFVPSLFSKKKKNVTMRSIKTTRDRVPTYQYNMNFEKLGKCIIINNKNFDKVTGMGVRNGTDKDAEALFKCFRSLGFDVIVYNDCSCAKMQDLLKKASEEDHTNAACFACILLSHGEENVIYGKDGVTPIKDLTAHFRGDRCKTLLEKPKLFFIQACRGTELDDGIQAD
Caspase-7 (Homo sapiens), sequence (P55210 207-303 limits assumed): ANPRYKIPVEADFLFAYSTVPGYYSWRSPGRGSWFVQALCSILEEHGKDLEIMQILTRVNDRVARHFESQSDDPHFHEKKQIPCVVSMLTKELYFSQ

Activity change, negative = inhibition, inactive:
Cc1ccc(S(=O)(=O)NC(C)C(=O)Nc2ccccc2C(=O)N2CCCC2)cc1 (stereo not drawn) 0.252%
Cn1c(=S)c2[nH]c(SCCCc3ccccc3)nc2n(C)c1=O 0.0837% [at 11.5 µM]
CCC1=C(OC(=O)N(CC)CC)N2C(=O)OC(=NCC3CC3)[C@]2(C)[C@H]2C1=CC[C@H]1C(=O)N(CC(=O)OC)C(=O)[C@H]12 -3.1%
Fc1ccc(-c2nnc3sc(-c4ccc5c(c4)OCO5)nn23)cc1 -2.97%
Cn1c2c(c(=O)n(C)c1=O)C(c1ccc(O)cc1)Nc1ccccc1O2 (stereo not drawn) -0.743%
CCOC(=O)c1[nH]c2c(c1C)C(=O)CC(c1ccc(N(C)C)cc1)C2 (stereo not drawn) -4.88%
COc1ccc(NS(=O)(=O)c2ccc(NC(=O)C(C)(C(F)(F)F)C(F)(F)F)cc2)nn1 -1.99%
Cc1cc(C(=O)COC(=O)c2cccs2)c(C)n1-c1c(C)n(C)n(-c2ccccc2)c1=O 5.46%
COc1ccc2c3c1OC1CC(O)C=C[C@@]31CCN(C)C2 (stereo partly drawn) 0.921%
Cc1ccc(S(=O)(=O)C2(S(=O)(=O)c3ccc(C)cc3)CCCC2)cc1 5.15%
CCCN1C(=O)C(NS(=O)(=O)c2ccc(N)cc2)(C(F)(F)F)C(C(=O)OC)=C1C (stereo not drawn) 1.12%
CS(=O)(=O)c1ccc2nc(NC(=O)C3CCCCC3)sc2c1 -1.36%
CC(=O)OC1CCC2(O)CC1(C)CCC1C2CC1(C)C (stereo not drawn) 1.05%
CC(C)C(N)C(=O)OCCOCn1cnc2c(=O)[nH]c(N)nc21 (stereo not drawn) 0.177%
CC(C)(CSc1nncn1/N=C/c1ccco1)NS(=O)(=O)c1ccc(Cl)cc1 -1.02%
NC(=O)C1CCN(C(=O)c2ccc(C(F)(F)F)cc2)CC1 -0.1%
Cc1ccccc1CN1CCN(CC(=O)NCc2ccccn2)C1=O -3.4%
BrC1C(Br)C(Br)C(Br)C(Br)C1Br (stereo not drawn) -0.843%
CC(=O)N1CCC2(CCCN(c3ncccn3)C2)CC1 -0.0087%
CC1CCCCN1CCCNC(=O)c1ccc(-n2c(=O)c(=O)[nH]c3ccccc32)cc1 (stereo not drawn) -0.222%
CCCn1c(SCC(=O)Nc2cccc(C(=O)OCC)c2)nnc1-c1ccoc1C -2.89%
COC(=O)CC1C(C)(C)C(OC(C)=O)C2CC3=C4CC(=O)OC(c5ccoc5)[C@]4(C)CCC3[C@@]1(C)C2=O (stereo partly drawn) 0.157%
O=C1NS(=O)(=O)c2ccccc21 -0.547%
CC12CN3CC(C)(CN(C1)C3c1ccc(Cl)cc1Cl)C2=O (stereo not drawn) 1.96%
C[N+](C)(C)CCNC(=O)c1c(O)c2c([nH]c1=O)CCCC2 0.0221%
CCOC(=O)N1CCC(O)(c2cc(C)c(C)cc2C)CC1 0.455%
Cc1cc(C)cc(N(CC(=O)Nc2c(C)n(C)n(-c3ccccc3)c2=O)S(C)(=O)=O)c1 1.18%
COc1ccc(Cn2c(=O)sc3ccccc32)cc1OC 4.76%
CCOC(=O)N1CCN(C(=O)CSc2nnc(-c3c[nH]c4ccccc34)n2CCOC)CC1 -1.93%
CCN(CC)C(=O)CSc1nnc(-c2ccc(S(=O)(=O)NCc3ccccc3Cl)cc2)o1 6.38%
Cc1ccccc1NC(=O)c1cc(S(=O)(=O)N2CCOCC2)cs1 -0.15%
CCOC(=O)c1[nH]cnc1C(=O)NC1CCCCC1 -0.201%
Oc1cc(O)c2c(c1)OC(c1ccc(O)c(O)c1)C(O)C2 (stereo not drawn) -8.9%
CCOc1ccc(NS(=O)(=O)c2ccc(OCC(=O)NCCCOC)cc2)cc1 -0.0247%
COc1cccc(Cn2c(=O)c(C)nc3cnc(Oc4ccccc4)nc32)c1 -5.86%
CCOc1ccc(Cn2c(SCCCCC#N)nc3c2c(=O)n(C)c(=O)n3C)cc1OCC -1.76%
Cc1onc(-c2ccccc2Cl)c1C(=O)NCCn1ccc2ccccc21 -2.02%
CC1O[C@@H](Oc2c(-c3ccc(O)c(O)c3)oc3cc(O)cc(O)c3c2=O)C(O)C(O)C1O (stereo partly drawn) -0.198%
CCC1Oc2ccc(Cl)cc2N(CC(=O)O)C1=O (stereo not drawn) -0.283%
O=C(Cc1cccs1)N1CCCC(c2nc(-c3ccc(S(=O)(=O)N4CCCC4)cc3)no2)C1 (stereo not drawn) -4.24%
CN(C)CCc1c[nH]c2ccc(Cn3cncn3)cc12 0.22%
C=CCn1c(COc2ccccc2F)nnc1SCC(=O)N1CC(=O)Nc2ccccc21 -2.2%
O=NO
COC(=O)c1ccc(N(CC(=O)NC2CCCC2)C(=O)CNC(=O)c2ccco2)cc1 -1.2%
COc1ccc(C(=O)CSc2nccc(=O)[nH]2)cc1 -0.19%
COc1cc(OC)c(C(=O)Nc2ccc(N(C)C)cc2)cc1OC 0.862%
CC1CSc2nnc(CCc3ccccc3)n21 (stereo not drawn) -1.75%
O=c1c(O)c(-c2ccc(O)cc2)oc2ccccc12 -1.75%
CC(C)NS(=O)(=O)c1ccc(OCC(=O)Nc2ccc3c(c2)OCCO3)cc1 -0.453%
CCOC(=O)Cc1csc(NC(=O)CN(C)S(=O)(=O)c2ccc3c(c2)CCC(=O)N3)n1 -1.68%
CC1CCCC(NC(=O)CN2CCN(Cc3ccc(Cl)cc3)C2=O)C1C (stereo not drawn) -0.0034%
CCC(Oc1ccccc1)C(=O)NCc1cccnc1 (stereo not drawn) -0.0605%
Cc1csc(-c2nc3ccccc3n2C)n1 0.971%
O=C(C1=C(O)C(=O)N(Cc2ccccc2)C1c1cccnc1)c1ccco1 (stereo not drawn) -0.988%
Cc1ccc(N(CC(O)CN2CCCC2)S(=O)(=O)c2ccccc2)cc1 (stereo not drawn) -0.0894%
COc1ccc(C2C(C(=O)N3CCN(c4ccc(OC)cc4)CC3)c3ccccc3C(=O)N2C)cc1 (stereo not drawn) 1.08%
c1ccc2cc3[nH]c(CN4CCCCC4)nc3cc2c1 0.392%
Cc1noc(C)c1CSc1nc2cc(S(=O)(=O)N3CCOCC3)ccc2o1 3.09%
CCOC(=O)Cn1c(=O)oc2cc(S(=O)(=O)N(C)Cc3ccco3)ccc21 -0.862%
CC(C)[C@H]1CC[C@@H](C)C[C@H]1O 0.98%
CC1(C)OC2CC3C4CCC5=CC(=O)CCC5(C)C4(F)C(O)CC3(C)[C@]2(C(=O)CCl)O1 (stereo partly drawn) -0.0664%
CC(=O)OCC(=O)C1CCC2C3CCC4=CC(=O)CC[C@@]4(C)C3CC[C@]12C (stereo partly drawn) -2.96%
CNc1ncnc2ccc(-c3cccc(NS(C)(=O)=O)c3)cc12 1.83%
COC(=O)[C@@H]1C[C@@]2(O)[C@H](O)[C@H](O)[C@H](O)C[C@H]2N1CC1CCCCC1 -0.73%
CCOC(=O)c1c(-n2cnnn2)sc(C)c1C 0.213%
COC1[C@H](OC(N)=O)C(O)[C@H](Oc2ccc3c(O)c(NC(=O)c4ccc(O)c(CC=C(C)C)c4)c(=O)oc3c2C)OC1(C)C (stereo partly drawn) -0.537%
COc1cc(OC)c2c(c1Cl)OC1(C2=O)C(O)=CC(=O)CC1C (stereo not drawn) -1.66%
COC(=O)C1=C(N)Oc2cc(C)oc(=O)c2C1c1cccnc1 (stereo not drawn) 1.77%
COc1ccc(CCN=C2SCC(=O)N2C)cc1OC -1.75%
O=C(c1cccnc1NCc1ccccc1)N1CCOCC1 -1.76%
COc1ccccc1N1CCN(C[C@@H]2CN3C(=O)N(C)c4ccccc4C3=N2)CC1 1.97%
CN(CCOc1ccc(CC2SC(=O)NC2=O)cc1)c1ccccn1 (stereo not drawn) 1.57%
O=C1CCCC(O)=C1C=NCCc1ccccc1 1.03%
CC1(C)C=CC(=O)[C@]2(C)C1CC(=O)[C@]1(C)C2CC[C@@]2(C)C(c3ccoc3)OC(=O)C3OC321 (stereo partly drawn) -0.171%
Cc1c(S(=O)(=O)O)oc2c1C(=O)C(=O)c1c-2ccc2c1CCCC2(C)C -0.0406%
CC(=O)Oc1c2c(c3c(c1CC=C(C)C)O[C@@]14C(=CC5CC1C(C)(C)OC4(C/C=C(\C)C(=O)O)C5=O)C3=O)OC(C)(CCC=C(C)C)C=C2 (stereo partly drawn) -23.4%
C=C[C@](C)(O)CCC1C(=C)CCC2[C@@](C)(CO)CCC[C@@]12C (stereo partly drawn) 1.43%
CCC(CC)C(=O)Nc1cc(C(=O)OC)cc(C(=O)OC)c1 0.195%
CC(C)(O)CCC(O)[C@@](C)(O)C1CC[C@]2(O)C3=CC(=O)C4CC(O)C(O)C[C@]4(C)C3CC[C@]12C (stereo partly drawn) 2.51%
COc1c(C(C)C)oc2cc3oc(=O)ccc3cc12 -1.38%
O=C(c1cccs1)N1CCN(Cc2ccc3c(c2)OCO3)CC1 1.48%
COc1cccc(OCC(O)CN2CCN(CCO)CC2)c1 (stereo not drawn) 0.0001%
Cc1oc(C)c(C(=O)NCCCC(=O)O)c1C(=O)NCCCC(=O)O 0.635%
CC(C)(C)c1ccc(NC(=O)NCc2ccco2)cc1 -2.01%
Cn1cccc1Cc1nnc(SCC(=O)NCc2ccc3c(c2)OCO3)n1CCc1ccccc1 -0.938%
CCCOc1ccc2c3c(c(=O)oc2c1OCCC)CCC3 -4.43%
CCCCCNC(=O)Cc1ccc(OC)cc1 -1.53%
O=C(COc1ncnc2ccccc12)NC(=O)NCc1ccccc1 -0.802%
Cc1cccc(-n2c(O)c(C=Nc3ccccc3N)c(=O)[nH]c2=O)c1 -4.62%
N#CCC(=O)NC(=O)NCC1CC1 -1.24%
CN(C)/C=N/c1cc(=O)n(C)c(=O)n1CC1CC1 -0.251%
C[C@H]1CC[C@H](C(=O)O)N[C@@H]1c1ccc(C#Cc2ccccc2)cc1 1.78% [at 11.5 µM]
Cn1c(=O)cc(SCC(=O)N2CCN(C(=O)c3ccco3)CC2)c2ccccc21 0.0908%
CCC1=C(OC(=O)N(CC)CC)N2C(=O)OC(=NCCc3c[nH]c4ccccc34)[C@]2(C)[C@H]2C1=CC[C@H]1C(=O)N(CC)C(=O)[C@H]12 -2.47%
Clc1ccc(C=NC23CN4CN(CN(C4)C2)C3)cc1 0.219%
C=CC(=O)c1ccc2ccccc2c1 -1.45%
Cc1ccccc1Nc1nnc(C)c(=O)[nH]1 -0.782%
CCC(C)(C)n1nnnc1C(c1cccs1)N1CCN(Cc2ccccc2)CC1 (stereo not drawn) -8.5%
CCOc1cc(S(=O)(=O)NC2CC(C)(C)NC(C)(C)C2)ccc1F -0.319%
COC(=O)[C@@H]1C[C@@]2(O)[C@H](O)[C@H](O)[C@H](O)C[C@H]2N1Cc1ccc(C(C)(C)C)cc1 -0.0221%
CC(C)=CCC/C(C)=C/CC/C(C)=C/CC/C(C)=C/CO 0.242%
CN1CCC(CNC(=O)c2ccc(-n3c(=O)c(=O)[nH]c4ccccc43)cc2)CC1 -0.892%
O=C(OCc1nnc(-c2ccccc2)o1)c1ccc2c(c1)C(=O)N(CCc1ccccc1)C2=O -1.28%

Source: PubChem BioAssay AID889 (National Center for Advancing Translational Sciences (NCATS), 2007)
